This passage reports INHIBITION results from ChEMBL document CHEMBL4513216, “Probing the Open Global Health Chemical Diversity Library for Multistage-Active Starting Points for Next-Generation Antimalarials” (ACS Infect Dis, 2020).

Hit rate of the full screen: of about 68,000 compounds, about 2,700 (4%) showed an effect of 50% or more. For the sample, strong results were picked, then their nearest neighbours and some compounds at random.

The test system of the assay is Plasmodium berghei. The assay is described as follows: Screen against P. berghei liver stage (PbLuc), transformed with Luciferase, at 2uM. In kind it is functional, HepG2. The settings on record: tested at 2 uM.
Turning to `OCC1CCCN1c1cc(NCCc2ccccn2)ncn1` (centres undefined), the INHIBITION was determined as -13.49%. In the case of `Cc1ccc(CN2CC[C@@H]3[C@@H]2CCN3C(=O)Cc2cccs2)o1` it was -45.36%; in that of `Cc1c(C(=O)N2CCN(C)[C@@H]3CS(=O)(=O)C[C@@H]32)[nH]c2ccc(F)cc12`, 28.95%; in that of `O=S(=O)(c1ccc(F)cc1)N1CC[C@H]2[C@H]1CCN2c1ncccn1`, 31.96%. Consider `Cc1cccc(NC(=O)N(CCC(F)(F)F)C[C@H](O)CO)c1`, for which the INHIBITION is reported as -24.88%. Take `CNC1CCCN(Cc2noc(C3CC3)n2)C1` (centres undefined): the INHIBITION was 8.91%. To `CCc1ccc(S(=O)(=O)N2CC[C@@](O)(CCOC)[C@H](C)C2)cc1` belongs 26.74%. To `O=C(Nc1nncs1)C1CSCN1C(=O)C1CCCC1` (centres undefined) belongs -67.78%. In the case of `CCc1nc(C2CCCN2C(=O)c2ccc3c(c2)COC3)no1` (centres undefined) it was 16.18%.

On to `CCc1csc(C2CCCN(C(=O)c3ccc(=O)n(C)n3)C2)n1` (centres undefined), for which the INHIBITION worked out at 26.51%. In the case of `c1cnn(-c2ccc(CCNC3CCN(C4CC4)C3)cc2)c1` (centres undefined) it was 27.73%. In the case of `COc1cc(N2C[C@@H]3COC[C@]3(C(=O)NCc3ccccn3)C2)ncn1` it was -23.31%. To `Cc1cccc(S(=O)(=O)N2CSCC2C(=O)NCC2CC2)c1` (centres undefined) belongs 3.89%. Regarding `Cc1oc(C(=O)O)cc1S(=O)(=O)Nc1cccc(-n2nccc2C)c1`, the INHIBITION is 37.15%.

Take `Cc1cc(F)ccc1S(=O)(=O)N1CCN(C)Cc2ccccc21`: the INHIBITION is on record as 26.62%. In the case of `COC(=O)CCNC(=O)c1ccc(NC(=O)N(C)CC(C)(C)C)cc1` it was 6.85%. Regarding `CC(C)COC(C)C(=O)NCCNS(C)(=O)=O` (centres undefined), the INHIBITION came to 52.74%.

Consider `Cc1ccc(CN2CCC3(CCCN3S(C)(=O)=O)CC2)s1`, for which the INHIBITION is recorded as -26.46%. To `O=C(CCNCc1cccc2c1OCCCO2)NC1CCCC1` belongs -42.54%. To `Cc1nc(CN2CCc3ncnc(-c4ccsc4)c3CC2)cs1` belongs 8.62%. To `Cn1cccc(NC(=O)N2CCC(COCc3ccccc3)C2)c1=O` (centres undefined) belongs -5.79%; to `CCn1cncc1-c1nc2c([nH]1)CC(C)(C)CNC2=O`, 50.61%; to `CCc1n[nH]c(SCC(=O)N2CCc3[nH]nc(C4CCC4)c3C2)n1`, 23.45%.

With `c1ccc(Cc2noc(CN3CCc4cncnc4C3)n2)cc1`, the INHIBITION came to 56.02%. As to `Cc1cccc2c1NC1(CCCC1)NC2=O`, the INHIBITION was 19.81%. To `CCN1CCN(c2ccc(CNC(=O)c3cnn(C)c3C)cn2)CC1` belongs 21.83%; to `Cc1nn(C)c(C)c1C(C)NCc1ccsc1` (centres undefined), 38.83%; to `CN(C)Cc1cnc2n1CCN(C(=O)Cc1ccc(F)cc1)CC2`, 8.41%.

As to `CCN(CC)C(=O)c1ccc(CNc2ncc(C#N)cc2Cl)cc1`, the INHIBITION is 27.52%. To `CCN(CC)CCN1CCO[C@H]2[C@@H](OCc3ccccn3)CC[C@@H]21` belongs -31.4%; to `Cc1ccc(NC2CCN(C(=O)COCC3CC3)CC2)nn1`, 15.28%. To `CCN(CC)c1ncc(Cl)c(C(=O)NC2CCc3nccn3C2)n1` (centres undefined) belongs 59.56%; to `CNC(=O)CCNC(=O)c1ccccc1N1CCOCC1`, -23.9%; to `COCCN1CCCC(CCCc2ccccn2)(C(N)=O)C1` (centres undefined), 55.74%. To `CS(=O)(=O)N1Cc2nccn2CC(Cn2ncccc2=O)C1` (centres undefined) belongs -9.42%; to `COc1ccc(C(=O)NCCCNc2ncccn2)cc1F`, 5.28%. Regarding `COc1ccc2c(C)c(C(=O)N3CCC(NC(C)=O)C3)oc2c1` (centres undefined), the INHIBITION amounted to -41.96%.

`CC(C)NC(=O)N1CCOC2(CNC2)C1`: the INHIBITION is 44.13%.

As to `O=C1N(Cc2ccccn2)C[C@H]2CN(C3CCC3)CCN12`, the INHIBITION is reported as 52.36%. To `Cc1nc(-c2cc(C(=O)NCCN3CCOCC3)c3ccccn23)cs1` belongs -40.36%; to `Cn1c(C2CC2)nc2c1CCN(CC(=O)Nc1nncs1)C2`, 22.51%; to `COC(=O)[C@@H]1Cc2ncn(C)c2CN1S(=O)(=O)c1cccs1`, 51.81%. To `O=c1nc(SCc2cccnc2)c2c(n1CCO)CCCC2` belongs 13.46%; to `Cc1nn(C)c(N2CCOCC2)c1CNCC1CCS(=O)(=O)C1` (centres undefined), 5.17%. To `c1cncc(-c2ncnc3c2CCN(Cc2cccs2)CC3)c1` belongs 24.42%; to `CC(C)NC(=O)NCc1nnc2n1C(C(=O)N(C)C)CC2` (centres undefined), 24.34%. Consider `O=C(NCCc1ccsc1)c1ccoc1`, for which the INHIBITION was determined as 52.08%. In the case of `O=C(Nc1cccnc1)c1nn(C2CCS(=O)(=O)C2)c2c1CCCC2` (centres undefined) it was -0.14%; in that of `Cc1ccc(OCC2CCCN(C(=O)Cn3ccccc3=O)C2)cc1` (centres undefined), 45.14%; in that of `Fc1cccc(CN2CCOCC3(CCN(C4CCOCC4)C3)C2)c1` (centres undefined), 30.29%. As for `COCCN1CCCC1Cn1nc(C)cc1C` (centres undefined), the INHIBITION worked out at 17.98%. In the case of `Cc1nc(CCN)cc(N2CCCN(C(=O)c3ccco3)CC2)n1` it was 54.3%; in that of `COc1cc(C(=O)NC2COc3ccccc3C2)ccc1OCC(N)=O` (centres undefined), -3.62%; in that of `Cc1nc(C)n(CC2CCCN(c3ncnc4ccsc34)C2)n1` (centres undefined), -20.93%.

As to `Cc1nn(C)c(C)c1NC(=O)CN1CCCC1c1noc(C(C)C)n1` (centres undefined), the INHIBITION stood at 12.66%. In the case of `O=c1c2sccc2nc2n1CCN(Cc1ccccc1C(F)(F)F)CC2` it was 26.56%. With `Cc1nccnc1N1C[C@H]2CN(C3CCOCC3)C[C@@]2(C(=O)O)C1`, the INHIBITION came to 8.93%. In the case of `C/N=C1\c2cc3cc(OC)ccc3n2CCN1Cc1ccccc1` it was -2.66%. Turning to `CN(C)c1ccc(C(=O)N2CCCC(n3cccn3)C2)nn1` (centres undefined), the INHIBITION is reported as 37.68%. In the case of `c1ccc(CCN2CCCC2c2cccc(Nc3nccs3)n2)cc1` (centres undefined) it was 30.29%. In the case of `O=C(Cc1cccs1)NCC1(O)CCSCC1` it was 52.85%.

In the case of `COc1cccc(OCC2CCCN(C(=O)CCCn3cccn3)C2)c1` (centres undefined), the INHIBITION is 31.51%.

For `CCc1cn[nH]c1C1CCCN(C(=O)c2ncoc2C(C)C)C1` (centres undefined), the INHIBITION is 27.85%. In the case of `Cc1cccc(C(=O)N2CCCCC2c2ccc(CN(C)C)cc2)n1` (centres undefined) it was -32.59%; in that of `Cc1cnn(CC2CCCN2CC(=O)N(C)CCC#N)c1` (centres undefined), -31.3%; in that of `Cc1ccccc1OC1CCN(CC(=O)Nc2cn(C)nc2C)CC1`, 54.75%. To `Cc1cc2c(o1)CC(C)(C)CC2NC(=O)CNC(=O)C1CC1` (centres undefined) belongs -22.24%; to `Cc1ccc(-c2ncc(C(=O)N3CCCN4CCC[C@H]4C3)c(O)n2)cc1`, 32.26%.

Regarding `CSc1ccc(NCc2csc(CS(C)(=O)=O)n2)cc1F`, the INHIBITION was 28.95%.

As for `COc1ccccc1-c1cc(C(F)(F)F)c2c(C)nn(CC(=O)O)c2n1`, the INHIBITION is listed as 31.51%.

Turning to `CC(=O)N(C)c1nc(Cn2nnnc2C2CCCC2)cs1`, the INHIBITION was -26.07%. In the case of `CCc1c(C)nc2cc(-c3nccn3C)nn2c1N1CCCC(CO)C1` (centres undefined), the INHIBITION stood at -40.66%. Regarding `CCn1cc(CN2CCc3nc(-c4ccccn4)nc(O)c3C2)cn1`, the INHIBITION was 57.4%. In the case of `Cc1nnc(SCCCNc2cc(C3CC3)ncn2)s1` it was 60.35%; in that of `Cc1cccc(-c2noc(C)c2C(=O)NC2CCCOC2)c1` (centres undefined), -3.96%.

Take `CN(CCCNC(=O)c1ccccc1OCC(N)=O)CC(F)(F)F`: the INHIBITION came to 51.96%.

With `CCN(CC)C(=O)[C@@H]1C[C@@H](n2cc(-c3ccccn3)nn2)CN1`, the INHIBITION amounted to 38.67%.

As for `CCN(C(=O)NCc1cccnc1N(C)C)C(C)c1cccnc1` (centres undefined), the INHIBITION worked out at 57.75%. In the case of `Cc1cc(C)n(CC2CCCN2CCS(C)(=O)=O)n1` (centres undefined) it was -6.16%. To `Cc1cc(C(=O)N2CC[C@@H]3CN(CCC(C)C)S(=O)(=O)[C@@H]3CC2)no1` belongs 36.44%; to `Cc1nc(NCCSc2nnc(C)s2)c2cccnc2n1`, 21%. To `CCC1=NOC(CNCc2cnc(-c3ccccc3C)s2)C1` (centres undefined) belongs -31.79%; to `Cc1occc1C(=O)N1CCOCC2(CCN(C3CCOCC3)C2)C1` (centres undefined), 30.46%; to `COCCc1noc(CN2CC(n3nc(C)cc3C)C2)n1`, 65.39%. Turning to `CC(C)Oc1cc(N2CC[C@H](CO)[C@@H](O)C2)nc(N)n1`, the INHIBITION was determined as -1.63%. To `Cc1nc(CO[C@H]2CN(Cc3cccs3)[C@@H]3COC[C@H]23)cs1` belongs 56.76%. In the case of `c1cc(CN2CCCN(c3ccc4cc[nH]c4n3)CC2)ccn1` it was 45.82%. As to `Cc1cnc(CN(Cc2cccc(O)c2)CC2CC2)cn1`, the INHIBITION was -14.45%. In the case of `Cc1cnc2c(c1NCc1ccc(F)cc1)c(=O)n(C)c(=O)n2C` it was -5.61%; in that of `COC(=O)c1sccc1S(=O)(=O)N1CCC(Oc2cccnn2)CC1`, 23.42%; in that of `Cc1cc(NC(=O)CN2CCn3c(nnc3C3CC3)C2)on1`, 17.12%. In the case of `COCC1Cn2nnc(-c3cnn(C)c3)c2CN1Cc1ccsc1` (centres undefined), the INHIBITION was 33.14%. To `Cc1cc(CC(=O)NC2CCCN(Cc3ccccc3)C2=O)n[nH]1` (centres undefined) belongs -8.63%; to `CN1CCS(=O)(=O)[C@@H]2CCN(C(=O)CC(C)(C)C)CC[C@@H]21`, 50.17%; to `F[C@@H]1CN(Cc2cccnc2)C[C@@H]1OCc1nc2ccccc2[nH]1`, 20.41%. In the case of `c1ccc(C2CCCN2Cc2nnnn2C2CC2)cc1` (centres undefined) it was 7.74%; in that of `COc1cccc(-c2n[nH]cc2-c2nc(CC3CCN(C)CC3)no2)c1`, 38.67%; in that of `Cc1cnc(C(=O)N2CCc3c(nc(-c4ccncc4)[nH]c3=O)C2)cn1`, 10.63%. In the case of `O=C(NCc1ccco1)[C@H]1C[C@@H]2CCN(c3nncs3)C[C@H]2O1` it was -2.66%; in that of `c1ccc(-c2nc(CN3CCCC3Cn3cncn3)no2)cc1` (centres undefined), -5.3%.

With `COc1ccc2c(C)c(C(=O)NC3CCN(S(C)(=O)=O)CC3)oc2c1`, the INHIBITION was 11.9%. In the case of `Cc1cc(C)nc(N2CCN(Cc3nccn3C)CC2)n1` it was 5.78%; in that of `COc1cc2[nH]c(=O)c(CN3CCC[C@H]3CO)cc2c(OC)c1OC`, 63.1%; in that of `CN(C)c1nc(N)nc(CN2CCCC2c2cccs2)n1` (centres undefined), -43.18%.
